Laboratory results from PubChem BioAssay (NCI).
Compounds without any hit were thinned out: in the full panel of roughly 83,000, 20% have a hit.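 Plates (96-well) were seeded with cells, treated with compound at one concentration, and incubated for 48 hours before percent growth was determined.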 Active and inactive are the calls of the source. How the source made its calls: active means growth percent below 10; inactive means the rest.

Key:
Assay in all cases: NCI-60 one-dose screen, 48 h (100 = growth as untreated, 0 = no growth, -100 = all killed)
Conditions in all cases: 10 µM unless noted
T-47D breast = tested on: T-47D breast
BT-549 breast = tested on: BT-549 breast
MDA-MB-435 melanoma = tested on: MDA-MB-435 melanoma
MCF7 breast = tested on: MCF7 breast
HCC-2998 colon = tested on: HCC-2998 colon
KM12 colon = tested on: KM12 colon
HCT-116 colon = tested on: HCT-116 colon
SW-620 colon = tested on: SW-620 colon

Measured: growth

Oc1c(Cl)cc(Cl)cc1/C=N/Nc1nnc(N/N=C/c2cc(Cl)cc(Cl)c2O)c2ccccc12
inactive: T-47D breast 14.8% | BT-549 breast 15.7% | MDA-MB-435 melanoma 14.2% | HCC-2998 colon 33.1%
active: MCF7 breast 7.3% | KM12 colon 6.29%

CC1=C(CCC(C)N(C)Cc2ccc(OCCCN3CCCC3)cc2)C(C)(C)CCC1 (centres undefined)
active: T-47D breast -43.1% | MDA-MB-435 melanoma -77.9% | MCF7 breast -33.3% | HCC-2998 colon -31%
inactive: BT-549 breast 55.6% | HCT-116 colon 10.7% | KM12 colon 27.6%

CCN(CC)CCOc1ccc(-c2c(-c3ccccc3)c(=O)oc3ccccc23)cc1
inactive: T-47D breast 47% | BT-549 breast 69.3% | MDA-MB-435 melanoma 100% | MCF7 breast 89.6% | HCT-116 colon 65.6% | HCC-2998 colon 99.1% | KM12 colon 100%

CCOC(=O)c1c2c(n3ccc(C)cc13)C(=O)c1ccccc1C2=O
inactive: T-47D breast 92.7% | BT-549 breast 77.2% | MDA-MB-435 melanoma 108% | MCF7 breast 82.5% | HCT-116 colon 76.5% | HCC-2998 colon 101% | KM12 colon 94.1%

CCN1CC(=O)N(/N=C2\C(=O)Nc3ccccc32)C1=S
inactive: T-47D breast 73.6% | BT-549 breast 88.5% | MDA-MB-435 melanoma 98.2% | MCF7 breast 84.1% | HCT-116 colon 94.9% | HCC-2998 colon 99.4% | KM12 colon 94.7%

CCC(=C(c1ccc(OCCN2CCCC2)cc1)c1ccc(OCCN2CCCC2)cc1)c1ccc(Cl)cc1
active: T-47D breast -41.6% | MDA-MB-435 melanoma -91.2% | MCF7 breast -76% | HCT-116 colon -81% | HCC-2998 colon -93.7% | KM12 colon -74.2%
inactive: BT-549 breast 69.5%

CCOP(=O)(OCC)c1nc(-c2ccccc2)oc1NCc1cccnc1
inactive: T-47D breast 85.5% | BT-549 breast 111% | MDA-MB-435 melanoma 104% | MCF7 breast 103% | HCT-116 colon 102% | HCC-2998 colon 106% | KM12 colon 111%

Oc1c(Cl)cc(Cl)c2ccc(Cn3cc(-c4ccc(C(F)(F)F)cc4)nn3)nc12
inactive: T-47D breast 55.4% | BT-549 breast 77.7% | MDA-MB-435 melanoma 59.5% | HCC-2998 colon 105% | KM12 colon 101%

COc1ccc(C(=O)Nc2ncc(Cc3cccc(Cl)c3)s2)cc1OC
inactive: BT-549 breast 50.7% | MCF7 breast 11% | HCT-116 colon 27.2% | HCC-2998 colon 16.9% | KM12 colon 18%
active: T-47D breast 3.79% | MDA-MB-435 melanoma 0.543%

O=C(O)/C(=C\c1ccc(Cl)cc1)c1ccc(Cl)cc1
inactive: T-47D breast 95.9% | BT-549 breast 82% | MDA-MB-435 melanoma 97.2% | SW-620 colon 106% | KM12 colon 97.6%

Cn1c(O)c(C=NCCN=Cc2c(O)n(C)c(=O)n(C)c2=O)c(=O)n(C)c1=O
inactive: T-47D breast 96.1% | BT-549 breast 118% | MDA-MB-435 melanoma 93.7% | MCF7 breast 108% | HCT-116 colon 81.1% | HCC-2998 colon 92.2% | KM12 colon 98.7%

c1cnc2[nH]cc(-c3csc(-c4cn(CCCN5CCOCC5)c5ccccc45)n3)c2c1
active: MDA-MB-435 melanoma 6.18%
inactive: T-47D breast 27.1% | BT-549 breast 50.3% | MCF7 breast 28.6% | HCT-116 colon 29.8% | HCC-2998 colon 58.6% | KM12 colon 28.1%

CCCc1cc(NC)nc(S(=O)(=O)CC)n1
inactive: T-47D breast 111% | BT-549 breast 105% | MDA-MB-435 melanoma 104% | MCF7 breast 92.1% | HCT-116 colon 100% | KM12 colon 113%

Cc1ccc(-n2c(=S)[nH]c3sc4c(c3c2=O)CCC(=O)C4)cc1
inactive: T-47D breast 42.4% | BT-549 breast 59.9% | SW-620 colon 17.8% | MCF7 breast 14.7% | HCC-2998 colon 80.8% | KM12 colon 41.7%

CCOC(=O)C(=Cc1cccc(Cl)c1)C(=O)OCC
inactive: BT-549 breast 42.6% | HCC-2998 colon 77.1% | KM12 colon 18%
active: T-47D breast -5.34% | SW-620 colon -46.6% | HCT-116 colon -47.5%

O=C1c2c(c3c4ccccc4[nH]c3c3ccc4ccccc4c23)C(=O)N1CCN1CCCCC1
active: HCC-2998 colon -0.0363%
inactive: T-47D breast 13.6% | BT-549 breast 78.9% | SW-620 colon 30.5% | MCF7 breast 17.1% | HCT-116 colon 23.1% | KM12 colon 48%

Nc1nc(=S)c2ncn(C3OC(COP(=O)(O)O)C(O)C3O)c2[nH]1 (centres undefined)
inactive: T-47D breast 30.4% | BT-549 breast 48.8% | SW-620 colon 32.2% | HCT-116 colon 22.9% | HCC-2998 colon 20.8% | KM12 colon 18.4%
active: MCF7 breast 9.34%

CC1(C)CC[C@]2(C(=O)O)CC[C@]3(C)C(=CC[C@@H]4[C@@]5(C)C/C(=C/O)C(=O)C(C)(C)[C@@H]5CC[C@]43C)[C@@H]2C1
inactive: T-47D breast 61.9% | BT-549 breast 88.6% | SW-620 colon 12% | MCF7 breast 29.5% | HCT-116 colon 12.7% | HCC-2998 colon 50.5% | KM12 colon 15.7%

COc1ccc(C(=O)Nc2ncc(Cc3ccc(F)cc3)s2)cc1
active: HCC-2998 colon 8.19% | KM12 colon 3.05%
inactive: T-47D breast 33.6% | BT-549 breast 40.4% | SW-620 colon 31% | MCF7 breast 12.3% | HCT-116 colon 13.1%

Fc1cc2c(cc1Cl)N(c1ncnc3ccc(-c4cnc5[nH]ncc5c4)cc13)CC2
inactive: T-47D breast 17.8% | BT-549 breast 62.8% | SW-620 colon 80.2% | MCF7 breast 30.9% | HCT-116 colon 70.3% | HCC-2998 colon 69.1% | KM12 colon 77.8%

CC(=O)n1nc(C(=O)OC(C)C)c2cc(C)c(C)cc21
inactive: T-47D breast 88.7% | BT-549 breast 98.2% | SW-620 colon 98.8% | MCF7 breast 90.8% | HCT-116 colon 83.8% | HCC-2998 colon 105% | KM12 colon 105%

CC(C)OC(=O)c1ccc2[nH]c(O)c(C(=Nc3ccc(N(C)C(=O)CN4CCN(C)CC4)cc3)c3ccccc3)c2c1
active: T-47D breast -47.7% | BT-549 breast -78.8% | SW-620 colon -64.6% | MCF7 breast -65.5% | HCT-116 colon -47.9% | HCC-2998 colon -84.2% | KM12 colon -43.2%

CCN(c1ccc(Cl)cc1)c1nc(-c2ccc([N+](=O)[O-])cc2)cs1
inactive: T-47D breast 77.2% | BT-549 breast 115% | SW-620 colon 91.7% | HCT-116 colon 97.9% | HCC-2998 colon 98.7% | KM12 colon 93.2%

COc1cc2c(c(OC)c1OC)C(=O)CC(c1cccc(NC(=O)c3ccc(Br)cc3)c1)O2 (centres undefined)
inactive: T-47D breast 10% | BT-549 breast 15.7% | SW-620 colon 25.4% | MCF7 breast 23.4% | HCT-116 colon 23.4% | HCC-2998 colon 72.7% | KM12 colon 31.6%

CN(C)c1ccc(Nc2cc(-c3cccc(OC(F)(F)F)c3)nc3ccc(N4CCCC4)cc23)cc1
inactive: T-47D breast 70.5% | HCC-2998 colon 91.1%
active: BT-549 breast -49.6% | SW-620 colon -48.1% | MCF7 breast -14.7% | HCT-116 colon -31.2% | KM12 colon -45.5%

O=S(=O)(Nc1ccccc1)c1ccc(C2CC3(Cl)C(Cl)=C(Cl)C2(Cl)C3(Cl)Cl)cc1 (centres undefined)
inactive: T-47D breast 29.4% | BT-549 breast 76.4% | SW-620 colon 30.7% | MCF7 breast 23.2% | HCT-116 colon 17.6% | HCC-2998 colon 53.5% | KM12 colon 22.7%

O=C1/C(=C/c2ccc(-c3ccc(Br)cc3)o2)SC(=S)N1CCc1ccc(O)cc1
inactive: T-47D breast 58.4% | BT-549 breast 77.8% | SW-620 colon 81.2% | MCF7 breast 82.6% | HCT-116 colon 75.2% | HCC-2998 colon 93.6% | KM12 colon 42.9%

N=C(N)c1ccc(-c2ccc(-c3cc(Cl)cc(Cl)c3)o2)o1
active: T-47D breast -58.3% | SW-620 colon -87.4% | MCF7 breast -77.6% | HCT-116 colon -69.4% | HCC-2998 colon -77.8% | KM12 colon -78.9%
inactive: BT-549 breast 88.8%

CC(C)(C)n1cc(-c2ccnc(NCCNS(=O)(=O)c3cccc4ccccc34)c2)c(-c2cccc(F)c2)n1
active: T-47D breast -12.6% | BT-549 breast -80.9% | SW-620 colon -26% | MCF7 breast -35% | HCT-116 colon -87.2% | HCC-2998 colon -41.8% | KM12 colon -14%

Cc1ccc(-c2cc(-c3ccc(Cl)cc3)nc(NC(=O)c3cccnc3)n2)cc1
inactive: T-47D breast 96.3% | BT-549 breast 117% | SW-620 colon 102% | MCF7 breast 86.3% | HCT-116 colon 98.9% | HCC-2998 colon 115% | KM12 colon 99.8%

O=C(Cn1cc(CN2C(=O)c3ccccc3S2(=O)=O)nn1)Nc1nc2ccccc2s1
inactive: T-47D breast 88.1% | BT-549 breast 97.9% | SW-620 colon 105% | MCF7 breast 91.1% | HCT-116 colon 88% | HCC-2998 colon 113% | KM12 colon 103%

Cn1cc(-c2csc(-c3ccc(Cl)cc3)n2)c2cccnc21
active: T-47D breast -23.5% [100 µM] | BT-549 breast -38.1% [100 µM] | SW-620 colon -62% [100 µM] | MCF7 breast -35.2% [100 µM] | HCT-116 colon -62% [100 µM] | HCC-2998 colon -91.9% [100 µM] | KM12 colon -82.4% [100 µM]

O=C(Nc1cccc([N+](=O)[O-])c1)c1cc2ccccc2cc1O
active: T-47D breast 3.67% | BT-549 breast -7.42% | SW-620 colon 6.15% | MCF7 breast -4.92% | HCT-116 colon 7.4% | KM12 colon -10.3%

O=C(CCc1nnc(Cn2cnc3nc[nH]c3c2=O)o1)c1nc2ncccc2[nH]1
inactive: T-47D breast 94.5% | BT-549 breast 95.9% | SW-620 colon 96% | MCF7 breast 97.2% | HCT-116 colon 97.3% | HCC-2998 colon 105% | KM12 colon 105%

Cc1nc2sc(C(=O)Nc3cccc(Cl)c3C)c(N)c2cc1C(=O)c1ccccc1
active: BT-549 breast 7.58% | HCC-2998 colon 7.04%
inactive: T-47D breast 36.8% | MCF7 breast 11.1% | HCT-116 colon 13.1% | KM12 colon 13%
